# PubChem BioAssay (NCI)
# The panel holds about 83,000 compounds, 20% with a hit somewhere; the sample as a whole holds those more often.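 Activity criterion: percent growth below 10, measured after cells in 96-well plates were exposed to a single compound concentration for 48 hours.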 A number with no mark means an inactive call. Calls of active or inactive are those of the source.
# Experiments:
# Experiment in all cases: NCI-60 one-dose screen, 48 h (100 = growth as untreated, 0 = no growth, -100 = all killed)
# Details in all cases: 10 µM unless noted
# NCI-H23 lung = system: NCI-H23 lung
# NCI-H226 lung = system: NCI-H226 lung
# HOP-62 NSCLC = system: HOP-62 NSCLC
# NCI-H460 lung = system: NCI-H460 lung
# HOP-92 NSCLC = system: HOP-92 NSCLC
# NCI-H522 lung = system: NCI-H522 lung
# A549/ATCC NSCLC = system: A549/ATCC NSCLC
# 786-0 renal = system: 786-0 renal
# COLO 205 colon = system: COLO 205 colon
# DU-145 prostate = system: DU-145 prostate
# K-562 leukemia = system: K-562 leukemia
# MALME-3M melanoma = system: MALME-3M melanoma
# MDA-MB-231 breast = system: MDA-MB-231 breast
# RXF 393 renal = system: RXF 393 renal
# SF-268 CNS = system: SF-268 CNS
# SF-295 CNS = system: SF-295 CNS
# SF-539 CNS = system: SF-539 CNS
# UACC-257 melanoma = system: UACC-257 melanoma
# M14 melanoma = system: M14 melanoma
# NCI-H322M lung = system: NCI-H322M lung
SMILES,growth (NCI-H23 lung),growth (NCI-H226 lung) [%],growth (HOP-62 NSCLC),growth (NCI-H460 lung),growth (HOP-92 NSCLC),growth (NCI-H522 lung),growth (A549/ATCC NSCLC),growth (786-0 renal),growth (COLO 205 colon),growth (DU-145 prostate),growth (K-562 leukemia),growth (MALME-3M melanoma),growth (MDA-MB-231 breast),growth (RXF 393 renal),growth (SF-268 CNS),growth (SF-295 CNS),growth (SF-539 CNS),growth (UACC-257 melanoma),growth (M14 melanoma),growth (NCI-H322M lung) [%]
c1ccc(-c2cc3cc4ccccc4cn3c2)cc1,89.3%,73.1,78.7%,88.3%,76.5%,79.4%,89.9%,102%,95.1%,101%,64.3%,91.3%,81.6%,104%,95.7%,84.8%,104%,91.6%,94.7%,
O=C(c1ccccc1)C(O)C(Br)(CBr)c1ccccc1 (stereo not drawn),74.9%,90.2,107%,,47.2%,-30.8% (active),88.5%,105%,120%,87.1%,50.8%,99.9%,91.6%,105%,98.8%,103%,107%,72.5%,82.6%,101
Nc1ccc(C(=O)/C=C/c2ccccc2)cc1,96.5%,105,,100%,88.3%,80.8%,91.5%,86.2%,119%,62.1%,14.3%,93.9%,98.2%,104%,85.8%,101%,102%,108%,80.4%,90.8
Cc1ccc2cccc(OC(=O)Nc3cccc(C(F)(F)F)c3)c2n1,37.1%,67.7,,27.5%,,37.2%,42.7%,78.6%,62.3%,71.1%,33.5%,82%,86.6%,95.6%,95%,6.24% (active),96.4%,87.3%,85.5%,88.7
C(=N\Nc1ccc2ccccc2n1)/c1ccccn1,32.4%,10.9,6.17% (active),3.31% (active),42.2%,20.2%,8.26% (active),22.1%,20%,22.7%,15.4%,-23.6% (active),30.5%,16.7%,16.7%,14.7%,-14.2% (active),-3.38% (active),-8.17% (active),
O=[N+]([O-])c1ccc(Oc2ccccc2Cl)c([N+](=O)[O-])c1,73.9%,83.8,99.4%,105%,83.7%,73.8%,92.7%,83.7%,112%,89%,17.4%,85.5%,75.5%,86.7%,84.9%,102%,94.6%,89.8%,86.2%,
Nc1nc(-c2ccccc2)nc(N)c1N=O,97.3%,90.4,,23.8%,65.3%,-7.61% (active),66%,83.6%,,88.8%,31.7%,91.3%,93.8%,63.9%,77.2%,108%,77.5%,54.4%,67.3%,100
COC(=O)c1cc([N+](=O)[O-])cc([N+](=O)[O-])c1Cl,98.3%,102,102%,102%,99.7%,-74% (active),101%,102%,-64.1% (active),66.1%,15.2%,49.5%,105%,91.4%,,101%,102%,70.4%,20.5%,
O=C1C=CC(O)=CC1=P(c1ccccc1)(c1ccccc1)c1ccccc1,94.6%,88.8,99.7%,73.6%,,81.8%,,87.9%,105%,114%,88.8%,59.5%,81.3%,,100%,107%,86.9%,,100%,83.3
CCCCCCCCC(=O)OCCCC(CCC(CCC1CCCO1)OC(=O)CCCCCCCC)OC(=O)CCCCCCCC (stereo not drawn),104%,104,95.6%,111%,99%,70.8%,104%,97%,111%,106%,115%,109%,,107%,95.7%,94.4%,97.3%,99.9%,111%,
O=C1CSC(=S)N1Cc1cccnc1,101%,109,78.4%,106%,83.9%,36.8%,95.4%,44.6%,53.6%,25%,7.08% (active),102%,106%,,107%,120%,93.6%,59.5%,85.1%,
N#CC(=C1SCS1)[N+](=O)[O-],43.9%,75.3,41.7%,-6.65% (active),63%,-40.3% (active),20.9%,21.8%,-21.5% (active),2.38% (active),28.4%,21.4%,16%,12.2%,34.9%,35.9%,11.5%,35.3%,-1.46% (active),
O=[N+]([O-])c1ccc2c(c1)Cc1ccccc1-2,99.9%,108,94.8%,99.9%,,,94.8%,91%,116%,97.7%,94.5%,95.7%,102%,109%,95.9%,100%,100%,97.2%,106%,106
CCCCCCCCCCCC1N=C(N)N=C(N)N1c1cccc(Br)c1 (stereo not drawn),6.58% (active),39.1,-8.64% (active),-58.4% (active),,,21.7%,4.98% (active),-77.3% (active),17.7%,-20.1% (active),76%,-48.1% (active),-32.1% (active),8.27% (active),18.9%,12%,61.3%,11.4%,54.4
Cc1cc(C(=O)c2ccc(Cl)cc2)ccc1O,102%,90.1,85.7%,106%,104%,72.5%,91.8%,79.7%,122%,98.2%,112%,112%,94.3%,75.7%,92.5%,90.3%,93%,115%,89.2%,
Cc1ccc2c(c1)sc(-c1ccc(N(C)C)cc1)[n+]2C,12.2%,17.8,1.81% (active),-25.7% (active),-38.6% (active),8.21% (active),26.6%,7.31% (active),-83% (active),20.4%,-21.7% (active),0.435% (active),2.82% (active),39.7%,18.5%,-5.75% (active),12.5%,4.53% (active),,
